Test results from PubChem BioAssay (NCATS).
Results filed as inconclusive are left out. Active and inactive are the calls of the source. Calls follow the shape of the dose curve; as a rule, active = well fitted inhibition curve with a large enough effect; inconclusive = small, poorly fitted or top-dose-only effect; inactive = flat fitted curve, though single readings scatter.

Legend:
Assay in all cases: qHTS profiling for inhibitors of Plasmodium falciparum proliferation (AID 504749); also: nearly all actives have a fitted effect of over 60% in size
Conditions in all cases: P. falciparum in erythrocytes, SYBR Green DNA, 72 h; series mostly up to 28.7 µM
CP192 = system: CP192
Summary of the method: (§1)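 Parasite proliferation within erythrocytes, 72 h exposure. Endpoint: SYBR Green I fluorescence after overnight lysis at room temperature. Controls: 0.29 uM artemisinin, DMSO.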

CP211 = system: CP211
Summary of the method: as §1

CP237 = system: CP237
Summary of the method: as §1

CP260 = system: CP260
Summary of the method: as §1

CP265 = system: CP265
Summary of the method: as §1

CP266 = system: CP266
Summary of the method: as §1

CP194 = system: CP194
Summary of the method: as §1

CP201 = system: CP201
Summary of the method: as §1

CP238 = system: CP238
Summary of the method: as §1

CP252 = system: CP252
Summary of the method: as §1

CP262 = system: CP262
Summary of the method: as §1

CP269 = system: CP269
Summary of the method: as §1

CP286 = system: CP286
Summary of the method: as §1

CP250 = system: CP250
Summary of the method: as §1

CP256 = system: CP256
Summary of the method: as §1

CP247 = system: CP247
Summary of the method: as §1

CP215 = system: CP215
Summary of the method: as §1

CP217 = system: CP217
Summary of the method: as §1

CP268 = system: CP268
Summary of the method: as §1

CP203 = system: CP203
Summary of the method: as §1

Measured: Potency
Potency is read from the fitted curve at half-maximal effect.

NC(=O)N/N=C/c1ccc([N+](=O)[O-])o1
active: CP237 10 µM | CP260 10 µM | CP265 8.91 µM
inactive: CP192 | CP211 | CP266

[Cl][In]([Cl])[Cl]
inactive: CP192 | CP194 | CP201 | CP211 | CP238 | CP252 | CP262

COCCOC(=O)C1=C(C)NC(C)=C(C(=O)OC/C=C/c2ccccc2)C1c1cccc([N+](=O)[O-])c1 (stereo not drawn)
inactive: CP266

CN1CCC[C@@H]1Cc1c[nH]c2ccc(CCS(=O)(=O)c3ccccc3)cc12
inactive: CP192 | CP252 | CP262 | CP266 | CP269

CSc1ccc2c(c1)N(CCC1CCCCN1C)c1ccccc1S2 (stereo not drawn)
active: CP237 10 µM | CP260 7.94 µM | CP269 10.7 µM | CP286 11.2 µM
inactive: CP201 | CP211 | CP266

CSc1ccc2c(c1)C(N1CCN(C)CC1)Cc1ccccc1S2 (stereo not drawn)
active: CP260 10 µM
inactive: CP192 | CP201 | CP250 | CP256 | CP262 | CP265 | CP266

CCOc1nc2cccc(C(=O)O)c2n1Cc1ccc(-c2ccccc2-c2nn[nH]n2)cc1
inactive: CP192 | CP201 | CP211 | CP237 | CP238 | CP247 | CP250 | CP256 | CP260 | CP262 | CP265 | CP266 | CP286

CC(=O)c1ccc2c(c1)N(CCCN(C)C)c1ccccc1S2
inactive: CP192 | CP201 | CP211 | CP215 | CP217 | CP237 | CP238 | CP247 | CP250 | CP252 | CP256 | CP260 | CP262 | CP265 | CP266 | CP268 | CP269 | CP286

CNCCCC1c2ccccc2C=Cc2ccccc21
inactive: CP192 | CP201 | CP211 | CP237 | CP247 | CP250 | CP252 | CP260 | CP262 | CP266 | CP268 | CP286

Oc1ccc(C(O)CNCCCCCCNCC(O)c2ccc(O)c(O)c2)cc1O (stereo not drawn)
active: CP247 11.2 µM | CP260 7.94 µM | CP286 7.08 µM
inactive: CP262

CCN(CC)CCNC(=O)c1c(C)[nH]c(/C=C2\C(=O)Nc3ccc(F)cc32)c1C
active: CP211 10.7 µM | CP217 11.2 µM | CP237 8.91 µM | CP238 7.94 µM | CP247 10 µM | CP250 14.1 µM | CP252 7.94 µM | CP256 11.2 µM | CP260 7.08 µM | CP269 5.36 µM | CP286 11.2 µM

CN1CCN(C2Cc3ccccc3Sc3ccc(Cl)cc32)CC1 (stereo not drawn)
inactive: CP192 | CP201 | CP211 | CP238 | CP247 | CP250 | CP252 | CP256 | CP262 | CP265 | CP266 | CP269

CC(C(O)c1ccc(O)cc1)N1CCC(Cc2ccccc2)CC1 (stereo not drawn)
active: CP194 15.1 µM | CP203 12 µM | CP237 8.91 µM | CP268 15.1 µM | CP269 12 µM

CN(C)CCCN1c2ccccc2Sc2ccc(Cl)cc21
active: CP215 15.1 µM | CP286 12.6 µM
inactive: CP201 | CP247 | CP256 | CP262 | CP266

CNCCC(Oc1ccc(C(F)(F)F)cc1)c1ccccc1 (stereo not drawn)
inactive: CP192 | CP201 | CP211 | CP217 | CP237 | CP262 | CP266
active: CP286 10 µM

Cc1ccc2nc(N)[nH]c(=O)c2c1Sc1ccncc1
active: CP250 2.24 µM | CP252 1.58 µM | CP256 10 µM | CP260 11.2 µM | CP265 10 µM | CP286 2.82 µM
inactive: CP192 | CP194 | CP201 | CP266

CNC(=O)Oc1ccc2c(c1)[C@]1(C)CCN(C)[C@@H]1N2C
active: CP237 4.47 µM | CP238 1.78 µM | CP247 1.58 µM | CP250 1.58 µM | CP252 1.78 µM | CP256 2 µM | CP260 8.91 µM | CP265 1.58 µM | CP286 7.08 µM

Nc1ccc(S(=O)(=O)Nc2ccc(Cl)nn2)cc1
inactive: CP192 | CP194 | CP201 | CP211 | CP215 | CP237 | CP260 | CP266 | CP268 | CP269 | CP286

NC(CSCC(=O)O)C(=O)O (stereo not drawn)
inactive: CP192 | CP194 | CP201 | CP211 | CP217 | CP237 | CP238 | CP247 | CP250 | CP252 | CP256 | CP260 | CP262 | CP265 | CP268 | CP269 | CP286

OCCN1CCN(CCCN2c3ccccc3Sc3ccc(Cl)cc32)CC1
inactive: CP192 | CP266
active: CP247 2.51 µM | CP252 3.55 µM | CP256 3.98 µM | CP260 3.16 µM | CP265 3.55 µM | CP286 3.16 µM

CCCCN1CCCC[C@H]1C(=O)Nc1c(C)cccc1C
inactive: CP192 | CP201 | CP211 | CP215 | CP217 | CP238 | CP247 | CP250 | CP252 | CP256 | CP260 | CP262 | CP266 | CP268 | CP269 | CP286
active: CP237 8.91 µM

Cc1cc(N)c2ccccc2[n+]1CCCCCCCCCC[n+]1c(C)cc(N)c2ccccc21
active: CP194 0.361 µM | CP201 0.642 µM | CP211 0.144 µM | CP215 0.809 µM | CP217 0.447 µM | CP237 0.126 µM | CP238 0.282 µM | CP247 1.58 µM | CP250 0.708 µM | CP252 0.447 µM | CP256 0.0794 µM | CP260 0.631 µM | CP262 0.181 µM | CP265 0.0004 µM | CP268 0.572 µM | CP269 0.51 µM | CP286 0.447 µM

c1ccc(CN(CC2=NCCN2)c2ccccc2)cc1
inactive: CP192 | CP201 | CP211 | CP217 | CP247 | CP252 | CP256 | CP262 | CP266 | CP269
